Hits are enriched below; roughly 1.4% of the tested compounds scored in any of these assays.
Mtb MenB inh: blocks the Mycobacterium tuberculosis MenB enzyme; P9WNP5; MenB enzyme assay, absorbance read-out; inhibition, % (no concentration beside the values); 0.43% of 100,000 active; in the data active = inhibition above about 21%, passing the limit was not always enough
Target sequence (P9WNP5 whole entry, looked up): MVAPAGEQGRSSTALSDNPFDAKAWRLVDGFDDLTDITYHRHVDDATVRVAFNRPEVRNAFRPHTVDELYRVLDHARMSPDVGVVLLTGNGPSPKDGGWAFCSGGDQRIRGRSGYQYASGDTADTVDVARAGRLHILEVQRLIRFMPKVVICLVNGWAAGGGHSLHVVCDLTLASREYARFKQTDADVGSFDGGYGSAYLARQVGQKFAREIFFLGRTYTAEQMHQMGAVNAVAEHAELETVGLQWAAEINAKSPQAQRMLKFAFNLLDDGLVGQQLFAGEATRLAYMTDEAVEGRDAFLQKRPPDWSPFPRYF
Mtb MbtI inh: blocks the Mycobacterium tuberculosis siderophore enzyme MbtI | 0.89% of 100,000 active | inhibition, % (test concentration not listed) | purified MbtI enzyme, fluorescence intensity read-out | AID 493033; in the data active = inhibition mostly above about 56%, no sharp cut-off; inactive = mostly below about 77%
Polio RdRp inh: inhibitors of poliovirus RNA polymerase binding and polymerization; poliovirus polymerase elongation, fluorescence polarization; hits give low values; % elongation, % (compound at 16.7 µg/mL); AID 588519; 0.66% of 150,000 active; P03300; in the data active = % elongation below about 90%
* marks the source's active call; other numbers are inactive results; i = inactive; · = no result shown.

SMILES | Mtb MenB inh | Mtb MbtI inh | Polio RdRp inh
Nn1c(CCC2CCCCC2)n[nH]c1=S | -63.0 | 85.9* | 81.0*
c1ccc(CN(CCN(Cc2ccccn2)Cc2ccccn2)Cc2ccccn2)nc1 | 29.8* | -14.3 | 104.0
O=C(O)c1oc2ccccc2c1CSC1=NCCS1 | 6.2 | 1.9 | 96.0
O=C1C2CN3CN(C2)CC1(c1ccccc1)C3 | 34.4* | 4.0 | 99.0
CCC(=O)NC1CC(=O)N(c2cccc(OC)c2)C1 (stereo not drawn) | 3.5 | 1.2 | 99.0
CC1CCN(Cc2ccc(NC(=O)Nc3cn(C)c(=O)c4ccccc34)cc2)CC1 | -11.4 | -29.2 | 101.0
O=C1c2ccccc2-c2nn(C(=O)c3cc4c(s3)CCC4)c3cccc1c23 | -6.5 | -6.2 | 101.0
COc1ccc(-n2c(SCC(=O)NC(C)(C)C)nc3ccccc32)cc1 | · | 0.5 | 102.0
CC(C(=O)N1CCN(c2ccc(F)cc2)CC1)N1C(=O)c2ccccc2C1=O (stereo not drawn) | -13.4 | -0.5 | 102.0
c1csc(-c2nnc3n2-c2ccccc2SC3)c1 | -28.4 | -12.6 | 109.0
Cc1ccc(C)c2[nH]c(=O)c(C3NC(=O)c4ccccc4N3)cc12 (stereo not drawn) | 41.6* | -28.6 | 101.0
CC(C)Sc1nnc2oc3ccc(S(=O)(=O)N(C)C)cc3n12 | 17.4 | 13.8 | 6.0*
COC(=O)CCn1cc(C=C2C(=O)NC(=O)NC2=O)c(-c2ccccc2)n1 | -17.2 | 22.6 | 106.0
CNc1nnc(-c2ccccc2)c2ccccc12 | -14.1 | 1.1 | 101.0
CN(C)S(=O)(=O)c1ccc2oc3nnc(SCC#N)n3c2c1 | -8.3 | -0.4 | 104.0
CC(OC(=O)c1cccn1C)C(=O)Nc1ccc(S(=O)(=O)N2CCCC2)cc1 (stereo not drawn) | -20.4 | 4.3 | 99.0
COc1ccc(CC(CN)c2ccccc2)cc1 (stereo not drawn) | 36.0* | 1.2 | 102.0
CC(=O)OCN1C(=O)N(C)C2C1N(C)C(=O)N2COC(C)=O (stereo not drawn) | 3.2 | 4.7 | 102.0
CS(=O)(=O)N1CCN(C(=O)CCCC(=O)O)CC1 | 5.6 | 11.9 | 101.0
CCn1c(=NC(=O)c2ccc(C#N)cc2)sc2cccc(F)c21 | -13.9 | 4.4 | 105.0
Cc1cc(C)cc(NC(=O)c2sc3nc(-c4cc5ccccc5oc4=O)[nH]c(=O)c3c2C)c1 | · | · | 105.0
CNC(=O)CCC(=O)Nc1cc(Cl)ccc1Cl | -3.3 | · | 103.0
CCc1cccc(NC(=O)Nc2cn(C)c(=O)c3ccccc23)c1 | · | · | 79.0*
COc1cc(C=C(C#N)C#N)ccc1O | i | 59.3* | 98.0
Cc1nnc(Sc2nc(Nc3ccccc3)nc(Nc3ccccc3)n2)s1 | -20.5 | -1.9 | 105.0
SMILES | Mtb MenB inh | Mtb MbtI inh | Polio RdRp inh
c1ccc(CCc2nn3c(COc4ccccc4)nnc3s2)cc1 | -33.7 | 76.2* | 99.0
O=C1/C(=C/c2cc3ccccc3o2)CC/C1=C\c1cc2ccccc2o1 | -20.4 | 2.8 | 108.0
COc1cc(Cl)c(NS(=O)(=O)c2ccc(-c3cnc(C4CC4)o3)cc2)c(OC)c1 | · | · | 87.0*
FC(F)n1c(=S)[nH]c2ccccc21 | -11.3 | 28.4 | 108.0
CN1CCN(/C=N/c2nc3c(s2)CCCC3)CC1 | 14.8 | 11.4 | 101.0
CCOC(=O)c1cccc2ncccc12 | -60.9 | 96.0* | 99.0
COc1ccc(CC(=O)Nc2ccc(-c3nnc4n3CCCCC4)cc2)cc1 | -11.4 | -11.2 | 106.0
COc1cc(C(=O)n2nc(C)c(Sc3ccc(Cl)cc3)c2C)cc(OC)c1OC | · | · | 103.0
COc1ccccc1Nc1nn(CN2CCCCC2C)c(=S)s1 (stereo not drawn) | -28.1 | 100.0* | 94.0
CCN(CC)C(=O)CN1CCCN(Cc2cccc(C)c2)S1(=O)=O | -27.8 | 4.8 | 100.0
COc1ccc2c(c1)Cc1sc(NC(=O)c3cccc(Cl)c3)nc1-2 | · | · | 63.0*
COc1cccc(/C(O)=C/c2nc3ccc(C(=O)N4CCN(c5ccccn5)CC4)cc3[nH]c2=O)c1 | -13.1 | 7.2 | 94.0
NC(=O)C1CC(O)CN1c1ncnc2cc(-c3ccc(F)cc3)sc12 (stereo not drawn) | 11.3 | -22.0 | 100.0
O=C(NCCn1cccc1)c1cccc2ccccc12 | 6.3 | 52.8* | 102.0
Cc1ccsc1C(=O)N1CCCSC1=Nc1ccccc1 | 13.3 | 14.2 | 111.0
Cc1ccc(N2CC(O)=C(c3nc4ccccc4s3)C2=N)c(C)c1 | -15.9 | i | 99.0
CN(N=O)C(=O)NC1[C@@H](O)OC(CO)[C@@H](O)[C@H]1O (stereo partly drawn) | 3.1 | 0.5 | 100.0
C=CCn1c(-c2ccccc2)n[nH]c1=S | -22.9 | 54.8 | 101.0
Cc1cc(-n2c(C)cc(/C=C3\SC(=NC4CCCC4)NC3=O)c2C)no1 | -81.5 | 42.0 | 101.0
c1csc(-c2nc3sc(-c4cccs4)nc3s2)c1 | · | -11.4 | ·
COC(=O)c1sc(=S)n(-c2cccc(OC)c2)c1N | -15.4 | 95.6* | 97.0
C(=N\N=C(c1ccccc1)C12CN3CN(CN(C3)C1)C2)/c1ccccc1 | -10.3 | 6.5 | 99.0
COC(=O)c1c(-c2cccs2)csc1NC(=O)c1ccc(Cl)cc1 | · | · | 67.0*
Cn1nc(SCC(=O)O)c(=O)n(C)c1=O | -3.2 | 3.1 | 103.0
CN(C)Cc1n[nH]c(=S)o1 | -19.3 | 89.6* | 75.0*

Screens from PubChem BioAssay.
